Measured values as given in PubChem BioAssay (NCATS).
Inconclusive results are not listed. A call without a number means that no potency is given here. The source made the active and inactive calls. The call rests on the fitted dose curve; in most records, active means well fitted inhibition curve with a large enough effect; inconclusive means small, poorly fitted or top-dose-only effect; inactive means flat fitted curve, though single readings scatter. Where a SMILES comes first, the peptide text is derived from it. [ ]: non-standard residue; d: D form. ξ: configuration not given here. ξTyr(βOH) = NC(C(=O)O)C(O)c1ccc(O)cc1

Test: P-glycoprotein substrates identified in KB-8-5-11 adenocarcinoma cell line, qHTS therapeutic library screen (AID 1346987); further: nearly all actives have a fitted effect of over 65% in size
Details: KB-8-5-11 (P-gp overexpressing) viability, CellTiter-Glo, 72 h; series mostly up to 44.5 µM
Outline: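 Compounds are pinned in dose-response onto KB-8-5-11 cells (500 cells/well, colchicine-free medium) and left 72 h at 37 degree C. CellTiter-Glo luminescence then yields AC50 values.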
For `C[C@@H]1O[C@@H](O[C@H]2[C@H](O[C@H]3[C@H](O[C@H]4CC[C@@]5(C)C(CC[C@]6(C)C5CC=C5[C@@H]7CC(C)(C)C[C@@H](O)[C@]7(C)CC[C@]56C)[C@@]4(C)CO)O[C@H](C(=O)O)[C@@H](O)[C@@H]3O)O[C@H](C(=O)O)[C@H](O)[C@@H]2O)[C@H](O)[C@H](O)[C@H]1O` (stereo partly drawn), the outcome was “inactive [at 9.29 µM]”. In the case of `O=C(OC(C(F)(F)F)C(F)(F)F)N1CCN(Cc2cccc(Oc3ccccc3)c2)CC1`, the Potency was “inactive”. For `Cc1ccccc1-c1cc(N2CCN(C)CC2)ncc1N(C)C(=O)C(C)(C)c1cc(C(F)(F)F)cc(C(F)(F)F)c1`, the Potency was “inactive”. In the case of `C[C@@H]1O[C@@H](O[C@H]2[C@@H]3C=CO[C@@H](O[C@@H]4O[C@H](CO)[C@@H](O)[C@H](O)[C@H]4O)[C@@H]3[C@@]3(CO)O[C@@H]23)[C@H](O)[C@H](OC(=O)/C=C/c2ccc(O)c(O)c2)[C@H]1O`, the Potency was “inactive”. For `COc1cc(C(C)=O)ccc1O[C@@H]1O[C@H](CO)[C@@H](O)[C@H](O)[C@H]1O`, the Potency was “inactive”. With `C/C=C(\C)C(=O)OC1CC2C(CC=C3CC(OC4CC(OC)C(OC5CC(OC)C(OC6CC(OC)C(OC7CC(OC)C(OC8CC(OC)C(OC9OC(CO)C(O)C(O)C9O)C(C)O8)C(C)O7)C(C)O6)C(C)O5)C(C)O4)CCC32C)C2(O)CCC(C(C)=O)C12C` (stereo not drawn) the outcome was “inactive [at 9.29 µM]”. In the case of `Cc1cc(-c2nncc3c(C(C)(C)C)c(OCc4ncnn4C)nn23)no1`, the Potency was “inactive”. With `O=C(OC1C=C(CO)C2C(OC3OC(CO)C(O)C(O)C3O)OC=CC12O)c1ccc(O)cc1` (stereo not drawn) the Potency was “inactive”. In the case of `CC1(C)CC[C@]2(C(=O)O)CC[C@]3(C)C(=CCC4[C@@]5(C)C[C@@H](O)[C@H](O)[C@](C)(CO)C5CC[C@]43C)[C@@H]2[C@@H]1O` (stereo partly drawn), the Potency was “inactive”. In the case of `C/C=C(/C)C(=O)OC1C2OC2C2(CO2)C2C3OC(=O)C(C)C3CCC12C` (stereo not drawn), the Potency was “inactive”. For `COC(=O)C1=C[C@@H](O)[C@@H](O)[C@H](O[C@@H]2O[C@H](CO)[C@@H](O)[C@H](O)[C@H]2OC(=O)/C=C/c2ccccc2)C1`, the Potency was “inactive”. In the case of `C[C@]1(OC(=O)/C=C\c2ccc(O)cc2)C[C@@H](O)[C@]2(O)C=CO[C@@H](O[C@@H]3O[C@H](CO)[C@@H](O)[C@H](O)[C@H]3O)C12` (stereo partly drawn), the Potency was “inactive”. In the case of `CC(C)(O)[C@@H]1CC[C@]2(CO)[C@@H](O)CC[C@](C)(O)[C@H]2[C@@H]1O[C@@H]1O[C@H](CO)[C@@H](O)[C@H](O)[C@H]1O`, the Potency was “inactive”. In the case of `CC(=O)O[C@H]1[C@H](OC(=O)C(C)C)[C@]2(C)OC3(CC[C@]2(C)[C@H]2CCC[C@]4(CO4)[C@]12C)COC(=O)C3` (stereo partly drawn), the Potency was “inactive”. For `COC(=O)CCC1(C)C(C(C)(C)O)C(O)CC2(C)Oc3c(C)c4c(c(OC)c3CC21)C(=O)OC4` (stereo not drawn), the Potency was “inactive”. In the case of `Cc1ncc(NC(=O)c2ccc(CN3CCN(C)CC3)c(C(F)(F)F)c2)cc1Nc1nccc(-c2cccnc2)n1`, the Potency was “inactive”. For `CC1=CC2=C(C)C(=O)[C@](C)(O)[C@H](O)C2=CO1`, the Potency was “inactive”. In the case of `C[C@@H]1CC[C@]2(C(=O)O[C@@H]3O[C@H](CO[C@@H]4O[C@H](CO)[C@@H](O[C@@H]5O[C@@H](C)[C@H](O)[C@@H](O)[C@H]5O)[C@H](O)[C@H]4O)[C@@H](O)[C@H](O)[C@H]3O)CC[C@]3(C)C(=CCC4[C@@]5(C)C[C@@H](O)[C@H](O)[C@@](C)(CO)C5CC[C@]43C)C2[C@H]1C` (stereo partly drawn), the activity change, negative = cytotoxicity was 2.95% [at 9.29 µM] (inactive). In the case of `CC(=O)/C=C/[C@H]1[C@](C)(O)[C@@H](O)[C@H](O)C2C(C)(C)CCC[C@@]21C` (stereo partly drawn), the Potency was “inactive”. With `C/C=C1/C[N+](C)([O-])C2Cc3c([nH]c4ccccc34)C(=O)CC1C2C(=O)OC` (stereo not drawn) the Potency was “inactive”. For `C=C(COC(=O)CC(C)C)C1Cc2cc(C(C)=O)ccc2O1` (stereo not drawn), the Potency was “inactive”. In the case of `COc1cncc(C#Cc2ccccn2)c1`, the Potency was “inactive”. With `O=C(/C=C/c1ccccc1)O[C@@H]1[C@@H](CO)O[C@@](CO)(O[C@H]2O[C@H](CO)[C@@H](O)[C@H](O)[C@H]2O)[C@H]1O` the Potency was “inactive”. In the case of `C[C@@H]1O[C@@H](OC(=O)Cc2ccccc2)[C@H](O)[C@H](O)[C@H]1O`, the Potency was “inactive”. With `CC1(C)C2CC[C@@]34CC(CC[C@H]3[C@]2(C)CC[C@@H]1O[C@@H]1O[C@H](CO)[C@@H](O)[C@H](O)[C@H]1O)[C@](C)(O)C4` (stereo partly drawn) the Potency was “inactive”. With `O=C(O)c1ccncc1Nc1nn(CCN2CCC(F)(F)CC2)c2ccc(F)cc12` the Potency was “inactive”. For `COc1cc(C(=O)OC[C@@]2(O)CO[C@@H](O[C@H]3[C@H](Oc4ccc(O)cc4)O[C@H](CO)[C@@H](O)[C@@H]3O)[C@@H]2O)cc(OC)c1O`, the Potency was “inactive”. With `CC(=O)O[C@@H]1C(=O)C(C)=C(CCC(C)CC(=O)O)[C@@]2(C)CCCC(C)(C)C12` (stereo partly drawn) the Potency was “inactive”. In the case of `Nc1c(-c2ccccc2)nc(Cl)c2c(O)n[nH]c(=O)c12`, the Potency was “inactive”. In the case of `CC(O)CCc1ccc(O[C@@H]2O[C@H](CO)[C@@H](O)[C@H](O)[C@H]2O)cc1` (stereo partly drawn), the Potency was “inactive”. With `CC1(C)CC[C@]2(C(=O)O)CC[C@]3(C)C(=CCC4[C@@]5(C)C[C@@H](O)[C@H](O)[C@@](C)(CO)C5[C@H](O)C[C@]43C)[C@@H]2C1` (stereo partly drawn) the Potency was “inactive”. With `CC(C)CC(=O)OC[C@@]1(O)C[C@@]23CC[C@H]4[C@@](C)(CCC[C@@]4(C)C(=O)O)[C@@H]2CC[C@@H]1C3` the Potency was “inactive”. In the case of `CC1=C2C[C@@]3(C)C(CCC[C@@H]3C)C(O)C2(O)OC1=O` (stereo partly drawn), the Potency was “inactive”. For `CC(C)C1NC(=O)CNC(=O)C2CCCN2C(=O)C(Cc2c[nH]c3ccccc23)NC(=O)CNC(=O)C(C(O)c2ccc(O)cc2)NC(=O)CNC1=O` (stereo not drawn) (cyclo(G[ξTyr(βOH)]GWPGV); configuration not given here), the Potency was “inactive”. In the case of `CC(=O)OC/C(=C/C(=O)O)CC[C@@H]1C(C)=CC(=O)[C@@H]2C(C)(C)CCC[C@@]12C`, the Potency was “inactive”. For `Cc1c(C)c(NCC(=O)N(C)C2CCN(Cc3ccc(C(N)=O)cc3)CC2)c(C)c(C)c1N`, the Potency was “inactive”. In the case of `COc1ccc(CCC(=O)O)c(O[C@@H]2O[C@H](CO)[C@@H](O)[C@H](O)[C@H]2O)c1`, the Potency was “inactive”. For `COc1ccc(-n2c(SCC#N)nc3sc4c(c3c2=O)CCCC4)cc1`, the Potency was “inactive”.
